Laboratory results reported in PubChem BioAssay (EPA / NIEHS).
Calls of active or inactive are those of the source. The calls were made as follows: active = hit-call score of the fitted dose curve at least 0.9, where 1 is the maximum; inactive = score below 0.9.

What follows are compounds tested against Heat shock factor protein 1 (Homo sapiens) (UniProt Q00613) (assay: ATG_HSE_CIS: Attagene CIS-FACTORIAL HepG2 Assay for human Heat Shock Transcription Factor 1 (HSE) (AID 2282953)). Conditions: HepG2 HSE cis-reporter, Attagene RNA transcription; actives raise or lower the signal.
Description: ATG_CIS is a cell-based, multiplexed-readout assay that uses HepG2, a human liver cell line, with measurements taken at 24 hours after chemical dosing in a 24-well plate.ATG_HSE_CIS is one of 52 assay component(s) measured or calculated from the ATG_CIS assay. It is designed to make measurements of mRNA induction, a form of inducible reporter, as detected with fluorescence intensity signals by Reverse transcription polymerase chain reaction (RT-PCR) and Capillary electrophoresis technology.Data from the assay component ATG_HSE_CIS was analyzed into 1 assay endpoint. This assay endpoint, ATG_HSE_CIS, was analyzed with bidirectional fitting relative to DMSO as the negative control and baseline of activity. Using a type of inducible reporter, measures of mRNA for gain or loss-of-signal activity can be used to understand the reporter gene at the transcription factor-level as they relate to the gene HSF1. Furthermore, this assay endpoint can be referred to as a primary readout, because this assay has produced multiple assay endpoints where this one serves a reporter gene function. To generalize the intended target to other relatable targets, this assay endpoint is annotated to the dna binding intended target family, where the subfamily is heat shock protein.
Human liver HepG2 cells are transiently transfected with multiple reporter transcription units (MRTUs) in 6-well plates using FuGene 6 reagent (Roche; 3 ml FuGene/1 mg DNA). The MRTU constructs are regulated by a cis-regulating element (promoter). […] A major difference between the CIS and TRANS system is that in CIS activities of endogenous TFs are measured, whereas the TRANS assay evaluates changes in activities of exogenous, chimeric NR-Gal4 proteins. […] At the end of 24 hour incubation, total RNA was isolated using TriZol reagent (Invitrogen). The isolated RNA is then reverse-transcribed using oligo(dT) primer and Mo-MLV reverse transcriptase (Invitrogen) with DNAse I (Ambion) treatment for 30 min. The one-tenth of the produced cDNA was amplified by PCR using Taq DNA polymerase (Invitrogen) and two reporter sequence-specific primers. The PCR products were fluorescently labeled by primer extension with 6-arboxyfluorescein (6-FAM) 5'-labeled reporter sequence-specific primer (2 min at 95 C, 20 s at 68 C and 10 min at 72 C) and these products were digested with 5U of HpaI (New England Biolabs) for 2h at 37 C. The fragments were purified using Qiaquick PCR columns (Qiagen), analyzed on an ABI 3130xL genetic analyzer (Applied Biosystems) with peak positions identified by using a set of X-rhodamine (ROX)-labeled MapMarker1000 molecular weight standards (BioVentures). The raw capillary electrophoresis data was processed using Attagraph software (Attagene).

Heat shock factor protein 1 (Homo sapiens), sequence (Q00613 whole entry, looked up): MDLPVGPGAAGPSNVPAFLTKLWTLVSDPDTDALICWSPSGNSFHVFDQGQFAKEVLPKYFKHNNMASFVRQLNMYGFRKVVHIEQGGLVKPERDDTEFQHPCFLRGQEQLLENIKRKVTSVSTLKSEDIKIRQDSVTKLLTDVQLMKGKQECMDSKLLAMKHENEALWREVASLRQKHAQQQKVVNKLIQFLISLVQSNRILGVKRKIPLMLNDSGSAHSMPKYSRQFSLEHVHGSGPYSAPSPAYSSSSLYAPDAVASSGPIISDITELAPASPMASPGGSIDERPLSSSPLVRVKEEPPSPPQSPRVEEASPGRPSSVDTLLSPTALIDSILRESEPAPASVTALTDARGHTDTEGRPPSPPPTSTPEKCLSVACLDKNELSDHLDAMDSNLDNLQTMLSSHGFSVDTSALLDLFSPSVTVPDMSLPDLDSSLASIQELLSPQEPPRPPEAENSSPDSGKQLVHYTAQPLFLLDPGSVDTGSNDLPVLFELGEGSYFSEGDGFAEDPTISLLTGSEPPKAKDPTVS

outcome, inactive:
CCCCCCCCCCCC(=O)OC[C@@H](O)[C@H]1OC[C@H](O)[C@H]1O
CCCCCCCCCCCCCCCC(=O)OC/C=C(C)/C=C/C=C(C)/C=C/C1=C(C)CCCC1(C)C
CCOc1ccccc1O
CCOc1ccc(NC(=O)CC(C)O)cc1 (stereo not given)
CN1C(=O)c2ccccc2C1=O
CC(Oc1cc(Cl)ccc1Cl)C(=O)O (stereo not given)
CCCCC1CCC(O)CC1 (stereo not given)
O=C(O)CNc1ccccc1
O=C1OC(=O)c2c(Br)c(Br)c(Br)c(Br)c21
CCCCCCCCSCCO
CCCCCCCCCCCCS(=O)(=O)Cl
C[N+](C)(C)CCCCCC[N+](C)(C)C
C=Cc1ccc(C(C)(C)C)cc1
O=C(O)c1cccnc1C(=O)O
O=C(O)c1ccc(O)cc1
COc1ccc(CCO)cc1
CCCCCCCCCC(C)C=O (stereo not given)
CS(=O)(=O)c1ccc(C2=C(c3ccccc3)C(=O)OC2)cc1
O=C1NC2NC(=O)NC2N1 (stereo not given)
C=CCN(CC=C)CC=C
CCCCC(CC)COC(C)=O (stereo not given)
NCCNc1cccc2ccccc12
COC(=O)c1cccnc1
O=P(O)(O)O
CC(C=O)Cc1ccc(C(C)(C)C)cc1 (stereo not given)
CCCCCCC(CO)CCCC (stereo not given)
CC(=O)NCCO
ClC(c1ccccc1)(c1ccccc1)c1ccccc1
Cc1ccc(OC(=O)c2ccccc2O)cc1
COCCOCCOCCO
CCC(=O)OCCOc1ccccc1
CCOC(=O)COC(=O)c1cc(Oc2ccc(C(F)(F)F)cc2Cl)ccc1[N+](=O)[O-]
ON=C1CCCCC1
C=C(C)[C@@H]1CC=C(C)C(=O)C1
CCCC(C)=O
COc1cc(CCC(C)=O)ccc1O
CCCC(=O)OCCc1ccccc1

AC50, active:
CCCCCCCCCCCCN1CCCCCC1=O 15.8 µM
C=CCCC(=O)/C=C/C1C(C)=CCCC1(C)C (stereo not given) 152 µM
CCCCN(CCCC)C(=O)N(CCCC)CCCC 52.2 µM
